This is a sample that favours compounds with a hit; in the whole collection about 10% have one here.
Luc counter: counter-screen: inhibitors of Kinase-Glo firefly luciferase; Potency, µM (series often up to 38.3 µM), without a hit: top-dose activity change, negative = inhibition, actives largely listed as inhibitors; Kinase-Glo luciferase, ATP luminescence, 8 min; hit rate 0.28% among 200,000; active = well fitted inhibition curve with a large enough effect; inconclusive = small, poorly fitted or top-dose-only effect; also: potency is read from the fitted curve at half-maximal effect; nearly all actives have a fitted effect of over 60% in size
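Recombinant Kinase-Glo luciferase, 10 uM ATP (linear range), luciferin; imidazole pH 7.2 / KCl / MgCl2 / Tween / BSA buffer; 8 min RT; luminescence.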
PNC assembly inh: blocks assembly of the perinucleolar compartment; PC3M PTB-GFP, PNC prevalence imaging, 16 h; active compounds read low; activity change (PNC), negative = inhibition, % at 10 µM; hit rate 3.1% among 140,000; AID 2417;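 active = readout at or below -70, meaning at least 70% loss of cells showing the perinucleolar compartment, a nuclear body marking cancer cells; inconclusive = readout between -30 and a set limit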;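 also: plate controls were DMSO wells for no effect and camptothecin positive control wells for full effect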
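PC3M cells stably expressing PTB-GFP, 750–1000 cells/well, treated 16 h at 37 °C with compound (23 nl of library stock), in duplicate. After paraformaldehyde fixation and Hoechst stain, imaged at 20x; PNC prevalence scored by image analysis.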
HPGD inh: inhibitors of human 15-hydroxyprostaglandin dehydrogenase (HPGD) | purified HPGD, NADH fluorescence kinetic, PGE2 substrate | hit rate 4.3% among 150,000 | AID 894 | Potency, µM, for the others: at the top dose activity change, negative = inhibition, most hits filed as inhibitors; also: potency is read from the fitted curve at half-maximal effect
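20 nM HPGD preincubated 15 min at room temperature with compound in 50 mM Tris-HCl pH 8, 0.01% Tween 20. Started with 1 mM NAD+ and 30 uM prostaglandin E2; NADH fluorescence (360/450 nm) read 5 times over 30-s intervals, last minus first.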
LMNA splice mod: changes lamin A minigene splicing in HeLa cells; AID 1487; Potency, µM (doses to about 46.1 µM), for the others: top-dose ratio change, negative = inhibition, usual class: inhibitors; HeLa LMNA splicing GFP/RFP minigene ratio, 48 h; hit rate 0.01% among 200,000; active = well fitted inhibition curve with a large enough effect in the signal ratio, with a control signal flat, not every such curve was filed as active; inconclusive = small, poorly fitted or top-dose-only effect, or effect the other way, or a change in a side signal; the % refers to the signal ratio; also: potency is read from the fitted curve at half-maximal effect
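S3 HeLa stable clones carrying a lamin A-EGFP splicing minigene plus DsRed2 were seeded at 600 cells/well in Opti-MEM with 2% FBS, pin-dosed and incubated 48 h at 37°C. Acumen cytometry (488 nm) gave the GFP/RFP total-intensity ratio.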
ALDH1A1 inh: ALDH1A1 (human) enzyme inhibition. P00352. Potency, µM (highest dose often 75.3 µM), inactives show at the highest dose activity, negative = inhibition, hits mostly inhibitors. hit rate 7.3% among 220,000. Purified ALDH1A1, NADH fluorescence, propionaldehyde substrate;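 also: potency is read from the fitted curve at half-maximal effect; plate controls were no enzyme wells and a reference inhibitor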
Target sequence (P00352 whole entry, looked up): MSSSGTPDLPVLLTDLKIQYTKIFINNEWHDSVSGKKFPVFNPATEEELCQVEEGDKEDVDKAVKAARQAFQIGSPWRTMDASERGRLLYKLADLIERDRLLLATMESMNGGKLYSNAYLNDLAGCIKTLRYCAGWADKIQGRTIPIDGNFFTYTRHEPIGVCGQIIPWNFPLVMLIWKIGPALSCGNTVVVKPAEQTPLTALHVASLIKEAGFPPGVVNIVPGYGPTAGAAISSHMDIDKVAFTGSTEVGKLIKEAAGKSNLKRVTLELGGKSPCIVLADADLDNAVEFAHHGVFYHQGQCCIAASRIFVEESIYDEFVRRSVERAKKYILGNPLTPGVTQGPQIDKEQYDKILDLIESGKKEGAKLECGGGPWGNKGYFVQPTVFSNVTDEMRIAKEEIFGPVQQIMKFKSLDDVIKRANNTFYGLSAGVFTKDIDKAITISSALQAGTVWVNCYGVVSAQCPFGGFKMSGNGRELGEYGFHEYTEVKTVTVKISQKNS
IMPase cell inh: cell-permeable inhibitors of inositol monophosphatase (IMPase). 120,000 tested, under 10 active. inhibition (IP1 accumulation), % at 46.1 µM. P97697. CHO-M1 cells, IP1 accumulation, HTRF TR-FRET ratio; active = well fitted curve in the direction sought with a large enough effect in the signal ratio, not every such curve was filed as active; inconclusive = small, poorly fitted or top-dose-only effect, or a change in a side signal; inactive = no such curve, though single readings can be large or run the other way; the % refers to the signal ratio;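 also: cells stimulated with carbachol in lithium chloride buffer; plate controls were DMSO basal wells for no effect and reference inhibitor wells for full effect; higher means more IMPase inhibition seen as more IP1 and lower FRET ratio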
Target sequence (P97697 whole entry, looked up): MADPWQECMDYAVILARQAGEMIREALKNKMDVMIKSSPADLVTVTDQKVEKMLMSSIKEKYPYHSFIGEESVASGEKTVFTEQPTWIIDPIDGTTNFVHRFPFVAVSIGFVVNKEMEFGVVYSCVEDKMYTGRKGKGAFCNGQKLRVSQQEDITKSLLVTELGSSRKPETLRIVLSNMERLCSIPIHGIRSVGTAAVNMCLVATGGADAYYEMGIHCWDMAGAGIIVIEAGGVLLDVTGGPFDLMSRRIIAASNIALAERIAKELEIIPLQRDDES
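The IP-One HTRF competitive assay in carbachol-stimulated CHO-M1 cells quantifies cellular IP1. Compounds spanned up to 46 uM final, and activity is expressed as AC50 from concentration-response fits of the ratio and donor data.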
* = called active by the depositor; ? = inconclusive; . = no result shown; ! = not active in a repeat; [ ] = another dose, or the depositor's remark. Unless noted, calls follow the shape of the dose curve; as a rule, active = well fitted inhibition curve with a large enough effect (not every such curve was filed as active); inconclusive = small, poorly fitted or top-dose-only effect, or another doubt; inactive = no such curve, though single readings can be large or run the other way. Unless noted, % is scaled to controls: 0 for no effect and ±100 for the full control effect.

SMILES	Luc counter	PNC assembly inh	HPGD inh	LMNA splice mod	ALDH1A1 inh	IMPase cell inh
O=C(c1ccccc1)N1CCC2(CC1)OCCO2	.	.	.	.	2.2%	.
CN(C)C(=O)Oc1ccc(OCc2nc3ccccc3[nH]2)cc1	11.2µM*	?	-0.5%	?	5.9%	.
CN(C)C(=O)Oc1ccc(OC(=O)N(C)C)cc1	-3.8%	21.6	-11.4%	3.1%	-3.5%	-4.3
CC(C)Oc1ccc(Cc2c(O)[nH]c(=O)[nH]c2=O)cc1	-0.5%	11.2	-5.1%	0.7%	-9.9%	1.7
COc1cc(C2C(C#N)=C(N)Oc3cc(O)ccc32)cc(OC)c1OC (stereo not drawn)	-1.7%	-91.1*	-13.1%	?	?	3.9
O=C(OC1Cc2c(O)cc(O)cc2OC1c1cc(O)c(O)c(O)c1)c1cc(O)c(O)c(O)c1 (stereo not drawn)	-3.1%	.	14.1µM*	-17.8%	?	.
COC(=O)CSC1=NP(=S)(SCC(=O)OC)N2CCCC2=C1C#N (stereo not drawn)	-3.7%	-126.5*	-2.3%	7.0%	?	-4.8
CSc1nc(N)c(N=Nc2ccc([As](=O)(O)O)cc2)c(=O)[nH]1	.	.	.	.	8.91µM*	.
CCCCn1c(=O)c(C=Nc2cc([N+](=O)[O-])ccc2OC)c(O)n(CCCCl)c1=O	-0.4%	?	-18.0%	?	11.2µM*	.
[O-]/[N+](=N\O)c1ccccc1	.	.	12.6µM*	.	10µM*	.
O=C1NC(=O)C(=Cc2ccsc2)C(=O)N1	-3.1%	.	.	.	-2.6%	.
O=C1NC(=O)C(=Cc2ccc(-c3cc(Cl)ccc3[N+](=O)[O-])o2)C(=O)N1	-5.8%	.	.	?	22.4µM*	.
CCCC(=O)Cl	.	.	-1.7%	.	4.4%	.
c1ccc(CC(NCc2ccco2)c2ccccc2)cc1 (stereo not drawn)	-2.4%	.	.	7.4%[9.22 µM]	-4.6%	.
CN1CCC[C@@H]1c1cccnc1	.	.	.	?	?	3.9
CN1C(=O)NC(c2cccc(O)c2)C(C(=O)c2cccs2)C1(O)C(F)(F)F (stereo not drawn)	-9.3%	2.0	-6.7%	0.5%	0.794µM*	1.6
COc1cc(/C=C2\C(=O)NC(=O)N(CCc3ccc(F)cc3)C2=O)ccc1O	1.5%	21.8	12.6µM*	-0.4%	12.6µM*	3.5
CCOC(=O)c1c(C)n(COCCO)c2ccc(O)cc12	-1.5%	?	-20.2%	-6.6%	1.9%	4.3
CN1CCN(c2ccc(N)cc2)CC1	-13.7%	25.4	-13.1%	-11.3%	31.6µM*	18.5
CCOc1ccc(/C=C2/C(=O)NC(=O)N(CCc3ccc(F)cc3)C2=O)cc1	-4.8%	?	10µM*	-8.4%	1.41µM*	.
O=C(CN1CCCCC1)c1ccc(OC(F)F)cc1	1.9%	-19.9	-3.5%	-7.1%	?	-5.3
C=CCn1c(O)c(/C(CC)=N/NC(=S)Nc2ccccc2)c(=O)[nH]c1=O	.	.	.	.	17.8µM*	.
CN(CCOc1ccc(C=C2C(=O)NC(=O)NC2=O)cc1)c1ccccn1	-1.5%	.	.	.	?	.
C=C(C)C1CCC(C)=CC1c1c(O)cc(O)cc1CCCCC (stereo not drawn)	-4.2%[39.9 µM]	.	-4.3%	.	-12.8%	.
C[C@H](N)C(=O)N[C@@H](C)C(=O)N[C@@H](Cc1ccccc1)C(=O)CCl	.	.	.	.	-15.6%	.
SMILES	Luc counter	PNC assembly inh	HPGD inh	LMNA splice mod	ALDH1A1 inh	IMPase cell inh
NCCSC(c1ccccc1)c1ccccc1	0.1%[7.66 µM]	.	-8.3%	.	-11.9%[13.5 µM]	.
Cn1cccc1/C=C1/C(=O)NC(=O)N(Cc2ccccc2)C1=O	1.1%	0.7	-21.4%	-11.2%	?	.
CN1C(=O)C(=Cc2ccc(N3CCOCC3)o2)C(=O)N(C)C1=O	-28.5%	-23.6	15.8µM*	2.1%	6.2%	.
Cc1ccc(N)cc1[N+](=O)[O-]	.	.	-8.2%	.	?	.
CC(=O)c1ccc(OC(C)C)c(Cc2c(O)[nH]c(=S)[nH]c2=O)c1	0.5%	.	.	.	17.8µM*	.
CCOc1cc(C=C2C(=O)NC(=O)NC2=O)cc([N+](=O)[O-])c1O	-7.3%	.	.	.	28.2µM*	.
CNC1=CN(O)C(c2ccccc2)=c2cc(Cl)ccc2=N1	-0.2%[39.9 µM]	.	-14.4%	?	13.8%	.
C[C@@]12CC[C@H]3[C@H](CCC4=CC(=O)CC[C@H]43)[C@H]1CC[C@H]2OC1(O)C(=O)c2ccccc2C1=O	-0.6%[7.66 µM]	.	-0.8%	.	0.316µM*	.
O=C(c1ccc(N2CCCCCC2)c([N+](=O)[O-])c1)N1CCC2(CC1)OCCO2	2.5%	.	.	13.2%[46 µM]	11.2µM*	.
COc1cc(C=C(C#N)C#N)cc(O)c1O	-6.2%	.	31.6µM*	?	31.6µM*	23.1
Oc1cc(O)c2c(c1)OC(c1cc(O)c(O)c(O)c1)C(O)C2 (stereo not drawn)	-13.0%	.	15.8µM*	.	?	.
COc1ccc(N=Nc2c(O)[nH]c(=S)[nH]c2=O)cc1	?	.	.	-6.2%[9.22 µM]	-2.9%	.
Cc1ccc(Sc2ccc(C=C3C(=O)N(C)C(=O)N(C)C3=O)o2)cc1	-2.8%	.	.	.	4.47µM*	.
C[C@H](CCC(=O)O)[C@H]1CC[C@@H]2[C@H]3CC[C@H]4C[C@@H](O)CC[C@@]4(C)[C@H]3CC[C@]21C	-1.8%[17.1 µM]	.	5.7%	?	8.1%[20.9 µM]	-3.7[20.6 µM]
Oc1cc(Cl)c(Cl)c(Cl)c1Cl	.	.	?	.	0.5%	.
Fc1ccc(C(OCCN2CCN(C/C=C/c3ccccc3)CC2)c2ccc(F)cc2)cc1	.	.	.	.	-14.3%	.
COC(=O)C12CC3=C[C@H](CC3=O)Cc3ccccc3[C@@H]1CNC2=O (stereo partly drawn)	-1.0%	.	-10.7%	.	6.7%	.
COc1ccc(O)c(CN2CCCC(C(=O)c3sccc3C)C2)c1 (stereo not drawn)	-7.7%	.	.	-27.3%[46 µM]	12.6µM*	.
CC(C)C(CCN1C(=O)c2ccccc2C1=O)c1ccco1 (stereo not drawn)	2.2%	44.8	-15.9%	1.9%	22.4µM*	-0.4
CN(C)c1ccc(C=C2C(=O)NC(=O)NC2=O)cc1[N+](=O)[O-]	-1.9%	.	.	-19.0%[46 µM]	?	.
CN[C@H](CC(C)C)C(=O)N[C@H]1C(=O)N[C@@H](CC(N)=O)C(=O)N[C@H]2C(=O)N[C@H]3C(=O)N[C@H](C(=O)N[C@H](C(=O)O)c4cc(O)cc(O)c4-c4cc3ccc4O)[C@H](O)c3ccc(c(Cl)c3)Oc3cc2cc(c3O[C@@H]2O[C@H](CO)[C@@H](O)[C@H](O)[C@H]2O[C@H]2C[C@](C)(N)[C@H](O)[C@H](C)O2)Oc2ccc(cc2Cl)[C@H]1O	-6.0%	.	-12.6%	-3.6%	?	.
O=C(O)[C@H]1[C@H](C(=O)O)[C@H]2CC[C@@H]1O2	.	.	.	.	.	5.2
N#CC(=Cc1ccc(O)c(O)c1)C(N)=S	-6.6%	.	28.2µM*	?	0.794µM*	.
NC(=O)C1=CN(C2OC(COP(=O)(O)OP(=O)(O)OC[C@H]3O[C@@H](n4cnc5c(N)ncnc54)[C@H](OP(=O)(O)O)[C@H]3O)C(O)C2O)C=CC1 (stereo partly drawn)	-14.2%	.	-18.4%	?	14.4%	.
